# Results from PubChem BioAssay (NCATS).
# Results filed as inconclusive are left out. Where a call stands in place of a potency, no number is given. Calls of active or inactive are those of the source. Unless noted, calls follow the shape of the dose curve; as a rule, active = well fitted curve in the direction sought with a large enough effect; inconclusive = small, poorly fitted or top-dose-only effect, or another doubt; inactive = no such curve, though single readings can be large; an effect the other way counts as inactive or inconclusive.
# How the values were obtained:
# [1] = biological target: Luciferin 4-monooxygenase (Photinus pyralis) (UniProt P08659); test: Biochemical firefly luciferase enzyme assay for NPC (AID 624030);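 also: purified P. pyralis luciferase at 10 nM with luciferin and ATP substrate; nearly all actives have a fitted effect of over 70% in size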
# Chain of Luciferin 4-monooxygenase (Photinus pyralis) (P08659 whole entry, looked up): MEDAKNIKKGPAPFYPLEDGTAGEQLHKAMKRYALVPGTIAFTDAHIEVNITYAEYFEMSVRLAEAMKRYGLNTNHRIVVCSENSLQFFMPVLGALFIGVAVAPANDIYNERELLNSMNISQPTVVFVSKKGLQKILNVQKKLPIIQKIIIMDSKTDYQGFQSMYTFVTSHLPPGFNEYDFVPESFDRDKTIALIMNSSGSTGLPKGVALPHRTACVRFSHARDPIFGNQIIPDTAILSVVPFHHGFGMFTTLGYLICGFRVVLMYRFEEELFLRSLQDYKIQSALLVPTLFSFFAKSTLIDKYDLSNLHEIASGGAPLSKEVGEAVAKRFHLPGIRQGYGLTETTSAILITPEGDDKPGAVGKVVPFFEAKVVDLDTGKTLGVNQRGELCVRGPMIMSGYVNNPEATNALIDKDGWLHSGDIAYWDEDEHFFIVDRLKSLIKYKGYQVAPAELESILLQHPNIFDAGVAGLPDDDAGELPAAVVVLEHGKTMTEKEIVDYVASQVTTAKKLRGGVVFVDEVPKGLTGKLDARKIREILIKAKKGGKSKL
# Outline: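 Direct inhibition of firefly luciferase enzyme (10 nM final, 50 mM Tris Acetate) assessed by luminescence within 5 minutes. Percent activity scaled between DMSO and PTC124 positive control, with concentration-effect curves classified by fit quality and response.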
# [2] = S16 Schwann cell PMP22 intronic element firefly luciferase assay (AID 624032); also: nearly all actives have a fitted effect of over 30% in size; also: potency is read from the fitted curve at half-maximal effect
# Outline: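 Luciferase reporter of PMP22 intronic-element expression in stably transfected S16 rat Schwann cells, read by ONE-Glo luminescence after 24 h compound exposure at 37 C. Activity scaled between DMSO (0%) and positive-control PTC124; concentration-effect curves quality-classified.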
# [3] = S16 Schwann cell PMP22 intronic element beta-lactamase assay (AID 624044; calls by dose curve; also: nearly all actives have a fitted effect of over 15% in size; also: potency is read from the fitted curve at half-maximal effect)
# Outline: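 Rat S16 Schwann cells with beta-Lac driven by a PMP22 intronic element, compound-treated 24 h at 37 °C. LiveBLAzer FRET B/G read: 460 nm normalized to potassium clavulanate vs DMSO; 535 nm FRET as viability; concentration-effect curves classified.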
# [4] = biological target: Glutaminase kidney isoform, mitochondrial (Homo sapiens) (UniProt O94925); test: qHTS for Inhibitors of Glutaminase (GLS): LOPAC Validation (AID 624146); also: nearly all actives have a fitted effect of over 60% in size; also: potency is read from the fitted curve at half-maximal effect
# Chain of Glutaminase kidney isoform, mitochondrial (Homo sapiens) (O94925 whole entry, looked up, canonical isoform): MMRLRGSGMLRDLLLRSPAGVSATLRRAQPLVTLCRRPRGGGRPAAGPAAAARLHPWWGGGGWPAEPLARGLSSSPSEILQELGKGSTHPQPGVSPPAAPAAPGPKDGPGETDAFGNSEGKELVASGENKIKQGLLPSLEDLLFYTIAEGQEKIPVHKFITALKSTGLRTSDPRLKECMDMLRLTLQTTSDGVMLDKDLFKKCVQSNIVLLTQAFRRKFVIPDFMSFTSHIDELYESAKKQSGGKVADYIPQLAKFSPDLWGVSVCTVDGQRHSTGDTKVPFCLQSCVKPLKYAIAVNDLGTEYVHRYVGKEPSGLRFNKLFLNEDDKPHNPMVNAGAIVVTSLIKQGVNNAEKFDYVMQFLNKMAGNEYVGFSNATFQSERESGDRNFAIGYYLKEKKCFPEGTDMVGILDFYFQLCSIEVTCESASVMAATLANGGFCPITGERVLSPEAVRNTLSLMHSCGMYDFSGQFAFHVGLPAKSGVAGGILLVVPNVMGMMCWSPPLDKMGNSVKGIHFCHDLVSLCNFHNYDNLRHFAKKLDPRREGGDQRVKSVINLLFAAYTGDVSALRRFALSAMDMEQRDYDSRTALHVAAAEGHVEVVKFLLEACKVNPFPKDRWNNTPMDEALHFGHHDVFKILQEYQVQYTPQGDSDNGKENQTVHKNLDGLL
# Outline: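 Read-out is an Amplex red fluorescence increase coupled through glutamate oxidase and HRP, measured before and after 30 min room-temperature incubation. hKGA is in 45 mM KH2PO4 (pH 8.2) with 0.02% Tween-20; glutamine added as 1mM solution.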
# [5] = qHTS of Trypanosoma Brucei Inhibitors: LOPAC Validation (AID 624147)
# Outline: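 Luminescent Kinase-Glo Plus end-point after 45 min room-temperature reaction of T. brucei pyruvate kinase started with 130 uM ADP (final). Buffer TEA 50 mM pH 7.2 with KCl, MgCl2, BSA, Tween-20; titration-based qHTS with fitted concentration-effect curves.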
# [6] = biological target: Glucagon-like peptide 1 receptor (Homo sapiens) (UniProt P43220); test: qHTS of GLP-1 Receptor Agonists: LOPAC Validation (AID 624148);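 also: luminescence from a luciferase reporter switched on by cAMP; higher luminescence signal means agonism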
# Chain of Glucagon-like peptide 1 receptor (Homo sapiens) (P43220 whole entry, looked up): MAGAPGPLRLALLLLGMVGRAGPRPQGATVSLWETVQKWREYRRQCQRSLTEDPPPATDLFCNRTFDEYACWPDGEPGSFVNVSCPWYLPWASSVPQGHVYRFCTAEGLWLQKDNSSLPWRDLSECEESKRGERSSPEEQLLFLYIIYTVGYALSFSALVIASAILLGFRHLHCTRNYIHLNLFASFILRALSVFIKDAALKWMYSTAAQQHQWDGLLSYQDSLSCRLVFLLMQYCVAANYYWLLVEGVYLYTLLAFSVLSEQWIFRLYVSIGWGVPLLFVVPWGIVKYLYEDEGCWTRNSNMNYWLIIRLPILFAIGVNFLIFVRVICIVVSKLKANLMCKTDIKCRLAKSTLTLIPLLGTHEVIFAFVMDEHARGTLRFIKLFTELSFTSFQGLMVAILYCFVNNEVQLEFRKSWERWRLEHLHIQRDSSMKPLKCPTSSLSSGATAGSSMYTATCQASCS
# Outline: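 Agonism scored as increased luciferase luminescence driven by cAMP in HEK293 clones carrying GLP-1R. Cells settled 12 hours, received compound for 4-6 hr at 37 deg C, 5% CO2, and were read after 12 min detection reagent at RT.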
# [7] = qHTS of Nrf2 Activators: LOPAC Validation (AID 624149)
# Outline: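 Luminescence read-out of ARE-luciferase activation: AREc32_Fluc cells treated with compounds for 24 hr at 37 deg C, then lysed with Steady-Glo for 30 min at room temperature before reading.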
# [8] = HTS Assay for Allosteric Antagonists of the Human D2 Dopamine Receptor: Hit Validation in HTRF (AID 624455);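 also: stable D1 dopamine receptor cell line scored for blocking the D1 response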
# Outline: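 First, antagonism was screened by calcium flux in a force-coupled, inducible Hek293 Trex D2 line challenged with EC80 dopamine. Hits then went into an HTRF assay in cells stably expressing D1, testing inhibition of the D1 response.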
# [9] = S16 Schwann cell viability assay (CellTiter-Glo assay) (AID 624031); also: nearly all actives have a fitted effect of over 70% in size; also: potency is read from the fitted curve at half-maximal effect
# Outline: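 Native S16 rat Schwann cells, 500-750 cells/well in DMEM with 10% FBS, dosed with compound after overnight culture and incubated 24h at 37 degree Celsius/5% CO2. Viability by CellTiter-Glo luminescence; % activity normalized to no-cell wells and DMSO-treated cells.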
# [10] = biological target: Voltage-gated inwardly rectifying potassium channel KCNH2 (Homo sapiens) (UniProt Q12809); test: qHTS Assay for Small Molecule Inhibitors of the Human hERG Channel Activity (AID 588834);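 also: top concentration of the series differs between compounds; lower thallium flux fluorescence means stronger hERG block; nearly all actives have a fitted effect of over 50% in size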
# Chain of Voltage-gated inwardly rectifying potassium channel KCNH2 (Homo sapiens) (Q12809 whole entry, looked up): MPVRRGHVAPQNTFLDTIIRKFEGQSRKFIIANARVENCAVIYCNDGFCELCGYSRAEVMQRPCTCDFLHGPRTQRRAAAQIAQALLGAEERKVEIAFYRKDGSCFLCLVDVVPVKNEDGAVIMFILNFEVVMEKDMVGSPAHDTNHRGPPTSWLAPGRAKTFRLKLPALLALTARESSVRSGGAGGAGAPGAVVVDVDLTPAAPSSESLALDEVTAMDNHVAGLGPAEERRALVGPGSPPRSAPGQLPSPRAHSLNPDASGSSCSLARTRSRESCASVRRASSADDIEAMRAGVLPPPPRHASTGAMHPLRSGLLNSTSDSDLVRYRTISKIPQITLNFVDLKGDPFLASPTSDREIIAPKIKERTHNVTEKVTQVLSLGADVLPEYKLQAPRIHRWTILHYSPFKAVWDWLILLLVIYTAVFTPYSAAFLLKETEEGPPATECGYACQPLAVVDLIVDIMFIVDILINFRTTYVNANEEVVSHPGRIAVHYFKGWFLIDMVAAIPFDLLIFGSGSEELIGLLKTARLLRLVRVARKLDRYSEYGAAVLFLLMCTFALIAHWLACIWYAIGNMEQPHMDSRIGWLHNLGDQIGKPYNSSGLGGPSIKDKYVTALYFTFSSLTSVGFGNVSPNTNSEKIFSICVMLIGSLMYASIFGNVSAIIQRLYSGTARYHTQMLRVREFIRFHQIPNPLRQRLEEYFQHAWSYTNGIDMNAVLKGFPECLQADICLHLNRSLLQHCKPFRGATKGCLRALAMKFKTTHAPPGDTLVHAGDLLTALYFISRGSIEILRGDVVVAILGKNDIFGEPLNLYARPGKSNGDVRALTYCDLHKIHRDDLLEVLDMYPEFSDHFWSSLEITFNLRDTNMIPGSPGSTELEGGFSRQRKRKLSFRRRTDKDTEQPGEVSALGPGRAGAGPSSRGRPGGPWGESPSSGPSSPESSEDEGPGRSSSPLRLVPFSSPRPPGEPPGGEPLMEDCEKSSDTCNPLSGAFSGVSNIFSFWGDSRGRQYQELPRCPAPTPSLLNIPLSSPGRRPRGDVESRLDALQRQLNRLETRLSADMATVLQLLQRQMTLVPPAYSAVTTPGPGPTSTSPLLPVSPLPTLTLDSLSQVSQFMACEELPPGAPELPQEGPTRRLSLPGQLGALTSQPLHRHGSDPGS
# Outline: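 Kinetic FDSS fluorescence; U2OS + hERG BacMam (~100 virus particles/cell); FluxOR Tl+ flux; ~10 min cpd; AC50 (Hill).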
# [11] = qHTS assay for small molecule activators of the p53 signaling pathway (AID 651743; active = well fitted activation curve with a large enough effect in the signal ratio, not every such curve was filed as active; the % refers to the signal ratio); conditions: HCT-116 p53RE-bla, beta-lactamase FRET ratio, 16 h; activation: stronger effect = higher value
# Outline: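 Read-out is fluorescence intensity from the LiveBLAzer B/G FRET substrate, added for 2 hours at room temperature after HCT-116 p53RE-bla cells had been incubated with compounds for 16 hours at 37 C.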
# [12] = Cytotoxicity counterscreen for NFkB agonists and antagonists (AID 624476);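 also: cells exposed to compound for 48 hours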; also: potency is read from the fitted curve at half-maximal effect
# [13] = qHTS Assay for Identification of Small Molecule Agonists for NFkB Signaling Pathway. (AID 624478);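 also: compounds tested together with TNF alpha at its EC50 of 10 pM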
# Outline: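 ME-180 cervical carcinoma, stable NFkB-RE beta-lactamase reporter; 1000 cells/well, overnight attachment; cpd + TNF alpha 10 pM final, 5 h 37 C; LiveBLAzer 2 h RT; FRET 460/530 nm, ex 405 nm.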
# [14] = qHTS Assay for Identification of Small Molecule Antagonists for NFkB Signaling Pathway. (AID 624479; calls by dose curve;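 also: pathway stimulated with TNF alpha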; also: potency is read from the fitted curve at half-maximal effect)
# [15] = Cell Proliferation Assay against the TMD8 Cell Line (AID 651645); conditions: TMD8 DLBCL cell line proliferation/viability; at 46.1 µM (top of the series) unless noted;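 also: cells exposed to compound for 48 h before reading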
# Outline: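 Viability by CellTiter-Glo after 48 h compound exposure of 500 log-phase TMD8 cells per well (RPMI, 5% FBS). Percent activity scaled between DMSO (100%) and 9.2 uM final bortezomib (0%).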
# [16] = Cell Proliferation Assay against the HBL1 Cell Line (AID 651646); conditions: HBL1 DLBCL cells; at 46.1 µM (top of the series) unless noted;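 also: cells exposed to compound for 48 h before reading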
# Outline: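 Luminescent ATP read-out (CellTiter-Glo) after 48 h compound exposure of HBL1 cells at 37 °C; percent activity was scaled between DMSO as 100% and 9.2 uM bortezomib (final) as 0%.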
# [17] = Cell Proliferation Assay against the TMD8 Cell Line (Caspase readout at 16 hrs) (AID 651712); also: potency is read from the fitted curve at half-maximal effect
# Outline: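 Apoptotic response of TMD8 cells was judged from caspase 3/7 activation following a 16 hour compound incubation at 37 °C. Luminescent signal was converted to percent activity, with DMSO set as 0% and 9.2 uM final bortezomib as 100%.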
# [18] = Cell Proliferation Assay against the TMD8 Cell Line (Caspase readout at 8 hrs) (AID 651713); also: potency is read from the fitted curve at half-maximal effect
# Outline: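 Seed log-phase TMD8 cells, add compound by pin tool, incubate 8 h at 37C under 5% CO2, equilibrate to room temperature, add Caspase-Glo, wait 15 min, read luminescence; percent activity uses DMSO and 9.2 uM bortezomib controls.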
# [19] = biological target: Tumor susceptibility gene 101 protein (Homo sapiens) (UniProt Q99816); test: qHTS Assay for Iinhibitors of HIV-1 Budding by Blocking the Interaction of PTAP/TSG101: Hit Validation (AID 651600); conditions: PTAP peptide/TSG101 UEV interaction, biochemical assay; also: potency is read from the fitted curve at half-maximal effect; nearly all actives have a fitted effect of over 70% in size
# Chain of Tumor susceptibility gene 101 protein (Homo sapiens) (Q99816 whole entry, looked up, the tested form may be a part): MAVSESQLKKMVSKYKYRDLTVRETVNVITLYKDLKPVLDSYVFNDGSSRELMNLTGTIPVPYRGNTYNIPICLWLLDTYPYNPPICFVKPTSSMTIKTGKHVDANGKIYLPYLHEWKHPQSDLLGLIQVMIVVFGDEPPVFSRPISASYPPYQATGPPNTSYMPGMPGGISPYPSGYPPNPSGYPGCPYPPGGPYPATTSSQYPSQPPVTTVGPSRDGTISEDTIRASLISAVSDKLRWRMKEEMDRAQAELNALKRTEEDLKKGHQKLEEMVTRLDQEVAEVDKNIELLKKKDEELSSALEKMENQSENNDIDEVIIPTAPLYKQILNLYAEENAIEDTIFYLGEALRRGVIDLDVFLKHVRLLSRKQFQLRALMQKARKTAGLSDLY
# Outline: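 FITC-PTAP peptide (50 nM final) binding to Tsg101 binding domain (10 uM final) was measured by polarization after 20 min at r.t. with compounds, in 10 mM HEPES pH 7.5 buffer with 0.15 M NaCl and 0.01% Tween 20.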
smiles,measurement,setting,value
COc1ccccc1OCCNCC(O)COc1cccc2[nH]c3ccccc3c12 (stereo not given),Potency,[1],inactive
same,Potency,[2],25.6 µM (active)
same,Potency,[3],inactive
same,Potency,[4],inactive
same,Potency,[5],inactive
same,Potency,[6],inactive
same,outcome,[7],inactive
same,Potency,[8],inactive
CCCNCC(O)COc1ccccc1C(=O)CCc1ccccc1 (stereo not given),Potency,[1],inactive
same,Potency,[2],25.6 µM (active)
same,Potency,[5],inactive
same,Potency,[6],inactive
same,outcome,[7],inactive
same,Potency,[8],inactive
Cc1cc(C(C)(C)C)cc(C)c1CC1=NCCN1,Potency,[1],inactive
same,Potency,[9],inactive
same,Potency,[2],inactive
same,Potency,[4],inactive
same,Potency,[5],inactive
same,Potency,[6],inactive
same,outcome,[7],inactive
same,Potency,[8],inactive
CN(C)CCOC(c1ccccc1)c1ccccc1,Potency,[9],inactive
same,Potency,[2],inactive
same,Potency,[5],inactive
same,Potency,[6],inactive
same,outcome,[7],inactive
same,Potency,[8],inactive
NC(CO)C(=O)NNCc1ccc(O)c(O)c1O (stereo not given),Potency,[10],inactive
same,Potency,[5],inactive
same,Potency,[6],inactive
same,outcome,[7],inactive
same,Potency,[8],inactive
O=C1c2c(O)ccc(O)c2C(=O)c2c(NCCNCCO)ccc(NCCNCCO)c21,Potency,[1],inactive
same,Potency,[9],inactive
same,Potency,[2],0.346 µM (active)
same,Potency,[4],3.55 µM (active)
same,Potency,[5],inactive
same,Potency,[6],inactive
same,outcome,[7],inactive
O=C(CCCN1CCC(O)(c2ccc(Cl)cc2)CC1)c1ccc(F)cc1,Potency,[1],inactive
same,Potency,[9],inactive
same,Potency,[4],inactive
same,Potency,[5],inactive
same,Potency,[6],inactive
same,activation,[11],0.976% (inactive)
CN1CCC(=C2c3ccccc3CC(=O)c3sccc32)CC1,Potency,[1],inactive
same,Potency,[5],inactive
same,Potency,[6],inactive
same,outcome,[7],inactive
same,Potency,[8],inactive
O=C1Cc2cc(CCN3CCN(c4nsc5ccccc45)CC3)c(Cl)cc2N1,Potency,[1],inactive
same,Potency,[4],inactive
same,Potency,[5],inactive
same,Potency,[6],inactive
same,outcome,[7],inactive
same,Potency,[8],inactive
CN(C)CCCN1c2ccccc2CCc2ccc(Cl)cc21,Potency,[1],inactive
same,Potency,[9],20.3 µM (active)
same,Potency,[4],inactive
same,Potency,[5],inactive
same,Potency,[6],inactive
same,outcome,[7],inactive
same,Potency,[8],inactive
C[C@H]1c2cccc(O)c2C(O)=C2C(=O)[C@]3(O)C(O)=C(C(N)=O)C(=O)[C@@H](N(C)C)[C@@H]3[C@@H](O)[C@@H]21,Potency,[10],inactive
same,Potency,[5],inactive
same,Potency,[6],inactive
same,outcome,[7],inactive
same,Potency,[8],inactive
CN(C)C(=N)N=C(N)N,Potency,[1],inactive
same,Potency,[9],inactive
same,Potency,[2],inactive
same,Potency,[12],inactive
same,outcome,[13],inactive
same,Potency,[14],inactive
same,viability (% of control),[15],131%
same,"viability, percent of control",[16],125%
same,Potency,[17],inactive
same,Potency,[18],inactive
CC[C@@]1(O)C(=O)OCc2c1cc1n(c2=O)Cc2cc3c(CN(C)C)c(O)ccc3nc2-1,Potency,[1],inactive
same,Potency,[2],0.51 µM (active)
same,Potency,[3],15.8 µM (active)
same,Potency,[12],0.0235 µM (active)
same,outcome,[13],inactive
same,Potency,[14],5.95 µM (active)
same,Potency,[19],6.51 µM (active)
same,viability (% of control),[15],4.59%
same,"viability, percent of control",[16],33.6%
same,Potency,[17],0.0074 µM (active)
same,Potency,[18],1.48 µM (active)
CN1CCN(CCCN2c3ccccc3Sc3ccc(Cl)cc32)CC1,Potency,[1],inactive
same,Potency,[5],inactive
same,Potency,[6],inactive
same,outcome,[7],inactive
same,Potency,[8],inactive
